Results from PubChem BioAssay (NCI).
About 79,000 compounds went through this panel and 15% of them were active in at least one assay; those are over-represented in the sample as a whole. Unmarked numbers belong to inactive results. Activity calls are given as the source filed them. Rule as the data show it: active = growth inhibition above about 70%; inactive = the rest.

What was measured:
[1] = NCI Yeast Anticancer Drug Screen. Data for the rad50 strain (AID 155);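 also: 0% = growth of vehicle-only cultures of the same strain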; conditions: S. cerevisiae rad50 strain growth inhibition; at 50.0 µM; active compounds read high
Method in brief: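 Genetically altered yeast (DNA repair pathway); compound treatment; growth inhibition vs vehicle ctrl.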

[2] = NCI Yeast Anticancer Drug Screen. Data for the mec2-1 strain (AID 157); conditions: S. cerevisiae mec2-1 strain, at 50.0 µM, active compounds read high
Method in brief: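 Strain: mec2-1 (DNA repair/cell cycle alteration). Compound exposure, then growth measured; inhibition expressed relative to vehicle.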

[3] = NCI Yeast Anticancer Drug Screen. Data for the sgs1 mgt1 strain (AID 161);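 also: 0% = growth of cultures given vehicle only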; conditions: S. cerevisiae sgs1 mgt1 strain, at 50.0 µM, active compounds read high
Method in brief: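 Read-out: growth inhibition vs vehicle controls. Cells: mutant yeast strain deficient in DNA damage repair.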

[4] = NCI Yeast Anticancer Drug Screen. Data for the cln2 rad14 strain (AID 165);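 also: 0% = growth equal to vehicle treated cultures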; conditions: S. cerevisiae cln2 rad14 strain, at 50.0 µM, active compounds read high
Method in brief: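 Compounds are applied to the cln2 rad14 yeast strain, and growth is then compared with that of vehicle-treated cultures to give inhibition.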

[5] = NCI Yeast Anticancer Drug Screen. Data for the bub3 strain (AID 167); conditions: S. cerevisiae bub3 mutant strain, at 50.0 µM, active compounds read high
Method in brief: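 Yeast carrying a defined mutation is treated with each compound, and growth is compared with that of vehicle-exposed cells to give inhibition.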

[6] = NCI Yeast Anticancer Drug Screen. Data for the mlh1 rad18 strain (AID 175); conditions: S. cerevisiae mlh1 rad18 strain growth inhibition; at 50.0 µM; active compounds read high
Method in brief: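 Read-out is yeast growth inhibition, calculated against vehicle-only controls. The compound was applied to a strain engineered with DNA damage repair alterations.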

Compound | growth inhibition [1] [%] | growth inhibition [2] [%] | growth inhibition [3] [%] | growth inhibition [4] | growth inhibition [5] [%] | growth inhibition [6] [%]
C1CCN(/N=N/c2nn[nH]n2)CC1 | -2.3 | 6.55 | -2.8 | -23% | 3.9 | -0.7
C=CCN1C(=O)c2ccccc2S1(=O)=O | 8.2 | -2.35 | -5.95 | -27.8% | -3.15 | 3.55
O=C(NC1COB(c2cccc([N+](=O)[O-])c2)OC1c1ccc([N+](=O)[O-])cc1)C(Cl)Cl (stereo unspecified) | 12.8 | 27.9 | 5.65 | -23.9% | 15.7 | 63.5
NC(=O)c1ccc[n+](CCCCCCCCCCC(=O)[O-])c1 | -7 | 7.05 | 0.8 | -15% | 4.75 | 1.95
CNS(=O)(=O)c1ccc(N)cc1 | -2.9 | -5.6 | 2.8 | -27.2% | 3.15 | 2.9
COc1ccc(/C=C2/C(=O)N=C(NC(C)=O)N2C)cc1OC | -13.8 | -14.2 | -13.7 | -2.1% | 4.7 | 4.55
Nc1ccccc1C(=O)Nc1ccc(Cl)cc1C(=O)O | -7 | -3 | -14.2 | -14.8% | 2.65 | -5.1
CCCCC(C=O)(CC)CCC#N (stereo unspecified) | 45.1 | -2.55 | 46.3 | -17.9% | -16.1 | 42.2
CCOc1c(N=Nc2ccc(OC)cc2)c(C)nn1C(N)=S | -12.5 | -1.5 | 2.85 | -48.7% | 9.75 | 15.2
CC(C)=CCN(N=O)c1ncnc2nc[nH]c12 | -10.1 | 31.1 | -24.8 | -2.5% | 18.9 | 9.85
CC1(C)[C@@H]2CC[C@]1(C)[C@H](OC(=O)/C=C/c1ccccc1)C2 | 1.9 | -39.8 | -11.4 | 8.5% | -16 | -1.5
O=C(O)CCSc1nc2c(=O)[nH][nH]c(=O)c2n1Cc1ccccc1 | 7.2 | -13.2 | 7.05 | -53.1% | -0.75 | 9.7
Cc1ccc(C)c2c1CCc1cc3ccccc3nc1-2 | 26.4 | -7.5 | 11.8 | 7.9% | 30.2 | 13.8
O=C(NCc1ccccc1)NCc1ccccc1 | -25.5 | -0.65 | -2.5 | -13.8% | -18.4 | -4.5
O=C(CCCCC(=O)NC1c2ccccc2Oc2ccccc21)NC1c2ccccc2Oc2ccccc21 | 35.2 | 12.1 | 31 | 32% | 9.25 | 31.4
NC(=O)c1ncn2c(=O)n(CCCl)nnc12 | -17.2 | -9.4 | 1.4 | 19.5% | -4.15 | -47.2
CC(C)(C)c1ccc(OS(=O)(=O)c2ccc(Cl)c(Cl)c2)cc1 | 0.4 | 17.4 | 0.35 | 31.6% | 6.8 | -4.85
O=[N+]([O-])c1ccc(N/N=C/c2ccccc2Cl)c([N+](=O)[O-])c1 | 15.3 | -9.55 | -1.15 | -22.4% | 9.75 | 27.3
CC(C)=CCc1c(O)ccc2ccc(=O)oc12 | 21.6 | 20.1 | 10.2 | 17.9% | 7.3 | 29.4
CN1C(=O)N(c2nc3ccccc3[nH]2)C(C)(C)C1=O | 5.25 | 1.9 | -23.8 | -6.4% | 6.35 | 18.6
Nc1cc(Cl)c(N(CCO)C2=NCCN2)c(Cl)c1 | 3.8 | -3.25 | 3.05 | -12.2% | 1.3 | -5.75

Compound | growth inhibition [1] [%] | growth inhibition [2] [%] | growth inhibition [3] [%] | growth inhibition [4] | growth inhibition [5] [%] | growth inhibition [6] [%]
CCCCOC(=O)C(=O)C(CC(C(=O)Cc1ccccc1)c1ccccc1)C(=O)C=C(C)C (stereo unspecified) | -0.1 | -5.3 | -0.7 | -12.1% | 27.2 | -18.2
Nc1ccc(CC(N)C(=O)O)cc1 (stereo unspecified) | -2.7 | -12.8 | -22.3 | -5.6% | -6.55 | -13.3
C/C(=N\N(C)/C=N/S(C)(=O)=O)c1ccccc1 | 7.85 | 9.5 | 24.5 | 74.5% (active) | -2.9 | -3.25
O=C(CN1CCCCC1)NC(=O)N/N=C\c1ccco1 | 0.1 | 3 | 6.1 | -59% | -0.15 | 13.8
O=C(CN=C(CN(c1ccccc1)c1ccccc1)Oc1c(Cl)cc(Cl)cc1Cl)N1c2ccccc2Sc2ccccc21 | 4.75 | -10.8 | 36.5 | -36.2% | -14.7 | 7.8
CC(SC(=S)N1CCOCC1)c1cc2oc(=O)n(C)c2cc1Cl (stereo unspecified) | 2.4 | 7.95 | 8.35 | -5.15% | 24.8 | 20.5
O=P(O)(O)OC1C(OP(=O)(O)O)C(OP(=O)(O)O)C(OP(=O)(O)O)C(OP(=O)(O)O)C1OP(=O)(O)O.[Zn+2] (stereo unspecified) | -24.7 | -4.8 | -16.6 | 9.6% | -23 | -6.2
CN(C)CCC(N)(P(=O)([O-])[O-])P(=O)([O-])[O-].N.N.[Pt+2] | -24.5 | 2.2 | 3.15 | 12.9% | 12.3 | 3.95
Cc1cc(N)c(C)c2ccncc12 | -11.4 | 0 | -11.5 | -15.2% | 24.2 | 2.75
c1ccc([Si](c2ccccc2)(c2ccccc2)c2ccc(-c3ccc([Si](c4ccccc4)(c4ccccc4)c4ccccc4)cc3)cc2)cc1 | 1.1 | -0.75 | -8.3 | -4.35% | -0.05 | -15.9
CCCCCCCCCCCCC(CC)(C(=O)OCC)C(=O)OCC | -1.6 | -0.6 | 13 | -59.5% | 1.15 | -2
Cc1ccc(C(=O)NO)cc1 | 28.8 | -5.6 | 7.65 | -4.65% | 13.8 | 17.5
C=CCNC(=O)N(CCC)CCCCC(NC(C)=O)C(=O)NCc1ccccc1 (stereo unspecified) | 11.5 | 7.5 | -8.4 | 18.6% | 8.75 | 4.35
CCC(=O)N(C)c1ccccc1 | 22.4 | 6.3 | 0.75 | 12.2% | -0.35 | -23.4
CCCCCCC(=O)C(N)Cc1ccccc1 (stereo unspecified) | 0.45 | -27.1 | 3.7 | 8.2% | -1.1 | 20
Cc1cn(C2CC(O)C(COC(N)=O)O2)c(=O)[nH]c1=O (stereo unspecified) | -38.2 | -20.9 | -11.6 | -5.3% | -44.3 | 2.35
CC1(c2ccccc2)OCC(c2ccccc2)O1 (stereo unspecified) | -9.2 | -23.2 | -7 | -22% | 12.7 | 10.3
NC(=O)N/N=C(\Cc1nc2ccc(Cl)cc2[nH]c1=O)C(=O)Nc1ccc(Cl)cc1Cl | 11.9 | 11.8 | 7.2 | -30.1% | -0.85 | 15.2
CCN(CC)CCCn1c(-c2ccccc2)ccc1-c1ccccc1 | 10.1 | -6 | 8.1 | -16.4% | 21.4 | 18.4
O=C1c2ccccc2C(=O)N1CC(O)COCc1ccccc1 (stereo unspecified) | -17.8 | -25.8 | -31.7 | -15.9% | 25.6 | -6.55
